Laboratory results as given in PubChem BioAssay AID463173 (ICCB-Longwood Screening Facility, Harvard Medical School, 2010).
Hit rate of the full screen: of about 52,000 compounds, about 4,300 (8.3%) were called active. Only a selection was taken, and actives are over-represented in it overall. Unmarked numbers belong to inactive results. No stated cut-off is given here; in the data, active means survival mostly below about 52% (no sharp cut-off); inactive means mostly above about 56%.

Test system: DeltatarO mutant
Experiment: growth inhibition of S. aureus wild type versus tarO mutant, primary screen, teichoic acid synthesis inhibitors, RN4220, OD600 (AID 463173)
Settings: OD600, 18 h, active compounds read low, screened at 18.75 µg/mL (by protocol)

How did the survival turn out when `COc1ccc(-n2nc(C(=O)N3CCCC(C)C3)c3c4ccccc4n(C)c3c2=O)cc1` (stereo not given) was run?
Its survival is 74%.

With `COc1ccc(S(=O)(=O)c2c(Nc3ccccc3F)sc(C(=O)c3cccc(OC)c3)c2N)cc1` as the compound, how does the survival read?
The survival was 97%.

`CCN1CCSc2ccc(C(=O)NC(C)c3ccccc3)cc21` (stereo not given) was tested. Which survival did it give?
The survival was 66%.

For `CC(=O)Nc1ccc2nc(SCc3ccccc3)sc2c1`, which survival is on record?
The survival was 63%.

How did the survival turn out when `COC(=O)c1ccc(NC(=O)CCOc2ccccc2)cc1` was run?
The survival was 69%.

Which survival does the source give for `CCOc1ccccc1-n1nnc(-c2nc(-c3ccccc3C)no2)c1C` here?
Its survival is 96%.

`Cc1cccc(Cn2cccc2CNS(=O)(=O)c2ccc(Br)cc2)c1` was tested. Which survival did it give?
The survival was 76%.

For `O=C(Nc1ccc(C(=O)OCc2cc(=O)n3c4c(sc3n2)CCCC4)cc1)c1ccc(Cl)cc1`, which survival is on record?
The survival was 92%.

With `CN1C(C(=O)Nc2ccc(OC(F)(F)F)cc2)=CC(c2ccc3c(c2)OCO3)=NS1(=O)=O` as the compound, how does the survival read?
The survival was 80%.

How did the survival turn out when `O=C(Cc1ccccc1)N(Cc1cccnc1)c1nc2ccc(F)cc2s1` was run?
The survival was 86%.

How did the survival turn out when `CCCN1C(=O)C(Cc2nc3ccccc3c(=O)n2CC)c2ccccc21` (stereo not given) was run?
Its survival is 84%.

For `CC(=O)Nc1ccc(NC(=O)c2ccc(COc3ccc(Cl)cc3Cl)o2)cc1`, which survival is on record?
The survival was 46% (active).

With `CCCOc1ccc(C(=O)Nc2sc3c(c2C(=O)OCC)CCCCC3)cc1` as the compound, how does the survival read?
Its survival is 24% (active).

`COc1ccc(Cl)cc1S(=O)(=O)N1CCN(C(=O)c2cc(-c3ccc(Br)cc3)n[nH]2)CC1` was tested. Which survival did it give?
Its survival is 47% (active).

For `CCc1nnc2c3ccccc3nc(Nc3ccc(C(C)=O)cc3)n12`, which survival is on record?
The survival was 78%.

`COc1cc(C2CC(=O)c3c([nH]c(C(=O)OC4CCCC4)c3C)C2)cc(OC)c1OC` (stereo not given) was tested. Which survival did it give?
Its survival is 51% (active).

How did the survival turn out when `CCOC(=O)c1cc2c(=O)n3ccccc3nc2n(CC(C)C)c1=NC(=O)C(C)Oc1ccccc1` (stereo not given) was run?
Its survival is 165%.

For `COc1cccc(NC(=O)CC2NCCNC2=O)c1` (stereo not given), which survival is on record?
Its survival is 84%.

Which survival does the source give for `Cc1ccc(O)c(-c2ccnc3cc(-c4ccc(Cl)cc4)nn23)c1` here?
Its survival is 86%.

With `C=Cc1ccc(CN2C(=O)N(c3ccc(C)c(C)c3)S(=O)(=O)c3ccccc32)cc1` as the compound, how does the survival read?
Its survival is 84%.

With `CN(c1ccc(F)cc1)S(=O)(=O)N1CCCC(C(=O)NCc2ccccc2Cl)C1` (stereo not given) as the compound, how does the survival read?
Its survival is 81%.

`Cc1ccc(N2CCN(c3nc4ccccc4n4nnnc34)CC2)c(C)c1` was tested. Which survival did it give?
Its survival is 105%.

`O=C(C1CCC(Cn2c(=O)c3sccc3n(Cc3ccccc3)c2=O)CC1)N1CCCCC1` (stereo not given) was tested. Which survival did it give?
Its survival is 78%.

Which survival does the source give for `COc1ccc(O)c(-c2cn[nH]c2-c2cccs2)c1` here?
Its survival is 89%.

For `CC(=O)c1ccc(NC(=O)c2cc(S(=O)(=O)N3CCOCC3)ccc2C)cc1`, which survival is on record?
Its survival is 49% (active).

Which survival does the source give for `O=C(CSc1nc2ccccc2nc1Cc1ccccc1)Nc1ccc2c(c1)OCO2` here?
Its survival is 75%.

`COc1cccc(C(=O)Nc2nc(-c3nnn(-c4cccc(Cl)c4C)c3C)ns2)c1` was tested. Which survival did it give?
The survival was -5% (active).

`CCCC(C(=O)NC1CCCC1)N(C(=O)Cn1nnc(-c2ccc(C)o2)n1)c1ccccc1` (stereo not given) was tested. Which survival did it give?
The survival was 89%.

How did the survival turn out when `CCN(C(=O)Cn1ncc2c(=O)oc3ccccc3c21)c1ccccc1F` was run?
The survival was 118%.

With `CCOc1ccc(NC(=O)Cn2cc(C(=O)c3ccc(CC)cc3)c(=O)c3cc4c(cc32)OCO4)cc1` as the compound, how does the survival read?
Its survival is 86%.

With `O=C1CC(c2nc(-c3ccccc3)no2)CN1c1ccccc1` (stereo not given) as the compound, how does the survival read?
The survival was 25% (active).

With `O=C(COc1ccccc1Cl)Nc1nnc(S(=O)(=O)N2CCCC2)s1` as the compound, how does the survival read?
The survival was 39% (active).

`CCCOC(=O)c1c(NC(=O)C(C)Sc2nc(-c3ccccc3)cc(C(F)(F)F)n2)sc(C(=O)N(C)C)c1C` (stereo not given) was tested. Which survival did it give?
The survival was 132%.

Which survival does the source give for `CCOc1ccc(C2c3c(oc4ccc(C)cc4c3=O)C(=O)N2c2nc(C)c(C)s2)cc1OC` (stereo not given) here?
The survival was 170%.

For `Cc1cccc(C)c1NC(=O)C(NS(=O)(=O)c1cccs1)c1ccccc1` (stereo not given), which survival is on record?
Its survival is 56%.

How did the survival turn out when `COCCNc1oc(-c2ccccc2)nc1S(=O)(=O)c1ccc(Br)cc1` was run?
Its survival is 79%.

How did the survival turn out when `CCc1nnc(SC(CC)C(=O)Nc2ccc(OC)c(Cl)c2)c2cc3occc3n12` (stereo not given) was run?
The survival was 72%.

`CNc1nc2c(c(=O)[nH]c(=O)n2C)n1Cc1cccc2ccccc12` was tested. Which survival did it give?
The survival was 85%.

Which survival does the source give for `COc1ccccc1N1CCN(c2cc(C)nc3c(-c4ccc(Cl)cc4)c(C)nn23)CC1` here?
The survival was 87%.

How did the survival turn out when `COc1cc([C@@H]2Nc3c(F)cccc3[C@@H]3C=CC[C@@H]32)cc(Br)c1OC` was run?
Its survival is 55%.

Which survival does the source give for `Cc1oc2ncn(CC(C)C)c(=O)c2c1C(=O)NCCCN(Cc1ccccc1)C(C)C` here?
The survival was 117%.

`O=C(Nc1cccc(C(F)(F)F)c1)Nc1nnc(N2CCCCC2)s1` was tested. Which survival did it give?
Its survival is 82%.

For `COc1ccc(CCN2C(=O)NC(NC(=O)c3ccccc3OC)(C(F)(F)F)C2=O)cc1OC` (stereo not given), which survival is on record?
Its survival is 77%.

`CCc1ccc(-c2cn3c(n2)sc2cc(C(=O)NCC(C)c4ccccc4)ccc23)cc1` (stereo not given) was tested. Which survival did it give?
The survival was 69%.

`Cc1ccc(C)c(N(C)C(=O)c2cc3c(s2)-c2ccccc2OC3)c1` was tested. Which survival did it give?
The survival was -3% (active).

Which survival does the source give for `CC(=O)c1ccc(NC(=O)CSc2ccc(-c3cccs3)nn2)cc1` here?
Its survival is 126%.

How did the survival turn out when `CCOc1ccccc1N1CCN(S(=O)(=O)c2ccc(C3CCCCC3)cc2)CC1` was run?
Its survival is 50%.

Which survival does the source give for `CCOC(=O)N1CCC(NC(=O)c2cnn(-c3ccccc3)c2C2CCN(C(=O)OC(C)(C)C)CC2)CC1` here?
The survival was 117%.

How did the survival turn out when `O=S(=O)(c1ccccc1)c1nc(-c2ccc(Cl)cc2Cl)oc1N1CCCCC1` was run?
Its survival is 90%.

Which survival does the source give for `Cc1cccc(NC(=O)CSc2nc3c(oc4ccccc43)c(=O)n2C(C)C)c1` here?
Its survival is 63%.

`NC(=O)CSc1ncnc2c1cnn2-c1ccccc1` was tested. Which survival did it give?
Its survival is 82%.

How did the survival turn out when `O=C(NCc1cccc(F)c1)c1ccc(-n2cnc3cccnc32)cc1` was run?
The survival was 97%.

With `CCC(C(=O)Nc1cc(-c2nc3cccnc3s2)ccc1C)c1ccccc1` (stereo not given) as the compound, how does the survival read?
Its survival is 37% (active).

Which survival does the source give for `CCc1ccccc1NC(=O)N1CCOc2ccccc21` here?
The survival was 106%.

How did the survival turn out when `CC(C)CC(=O)n1nc(-c2cccnc2)nc1NCc1ccc(F)cc1` was run?
Its survival is 89%.
